Screening data as filed in PubChem BioAssay.
A selection: hits, their analogues and other compounds. The true share with any hit is near 1.4%.
KCNH2 3.1 inh: qHTS for Inhibitors of KCHN2 3.1: Mutant qHTS. U2OS KCNH2 3.1, thallium flux FluxOr; stronger effect = lower value. activity change, % (tested at about 1.8 µM). actives 0.95% (n = 340,000);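 active = maximum activity change below -70%; inconclusive = maximum activity change from -70% to -50%; inactive = maximum activity change above -50%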;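 also: thallium influx rate constant from kinetic fluorescence after stimulation buffer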
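Virally transduced U2OS (3.1 isoform, 4 h infection in dark at RT) → overnight 37 C → FluxOr + Red40 in HBSS/HEPES, 45 min → stimulation buffer, 2 min kinetic read → rate constant vs DMSO controls.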
p53 reactivator: qHTS assay for re-activators of p53 using a Luc reporter. AID 504706, 2011. actives 0.063% (n = 320,000). H1299 p53-A138V BP100-luciferase reporter, luminescence, 24 h. Potency, µM (series often up to 92.2 µM), hits mostly activators; also: nearly all actives have a fitted effect of over 45% in size
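p53-null H1299 cells stably carrying temperature-sensitive p53-A138V and a BP100-luciferase reporter were pinned with compounds (4-point, 1:5 series) and held 24 hrs at 37 deg C. Luminescence was read 10 min after detection reagent.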
KCNH2 WT inh: qHTS for Inhibitors of KCHN2 3.1: Wildtype qHTS; U2OS, BacMam KCNH2, thallium flux FluxOr; stronger effect = lower value; activity change, % at 1.84 µM; actives 0.37% (n = 340,000);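 active = maximum activity change below -70%; inconclusive = maximum activity change between -70% and -50%; inactive = maximum activity change above -50%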
Target sequence (Q12809 whole entry, looked up): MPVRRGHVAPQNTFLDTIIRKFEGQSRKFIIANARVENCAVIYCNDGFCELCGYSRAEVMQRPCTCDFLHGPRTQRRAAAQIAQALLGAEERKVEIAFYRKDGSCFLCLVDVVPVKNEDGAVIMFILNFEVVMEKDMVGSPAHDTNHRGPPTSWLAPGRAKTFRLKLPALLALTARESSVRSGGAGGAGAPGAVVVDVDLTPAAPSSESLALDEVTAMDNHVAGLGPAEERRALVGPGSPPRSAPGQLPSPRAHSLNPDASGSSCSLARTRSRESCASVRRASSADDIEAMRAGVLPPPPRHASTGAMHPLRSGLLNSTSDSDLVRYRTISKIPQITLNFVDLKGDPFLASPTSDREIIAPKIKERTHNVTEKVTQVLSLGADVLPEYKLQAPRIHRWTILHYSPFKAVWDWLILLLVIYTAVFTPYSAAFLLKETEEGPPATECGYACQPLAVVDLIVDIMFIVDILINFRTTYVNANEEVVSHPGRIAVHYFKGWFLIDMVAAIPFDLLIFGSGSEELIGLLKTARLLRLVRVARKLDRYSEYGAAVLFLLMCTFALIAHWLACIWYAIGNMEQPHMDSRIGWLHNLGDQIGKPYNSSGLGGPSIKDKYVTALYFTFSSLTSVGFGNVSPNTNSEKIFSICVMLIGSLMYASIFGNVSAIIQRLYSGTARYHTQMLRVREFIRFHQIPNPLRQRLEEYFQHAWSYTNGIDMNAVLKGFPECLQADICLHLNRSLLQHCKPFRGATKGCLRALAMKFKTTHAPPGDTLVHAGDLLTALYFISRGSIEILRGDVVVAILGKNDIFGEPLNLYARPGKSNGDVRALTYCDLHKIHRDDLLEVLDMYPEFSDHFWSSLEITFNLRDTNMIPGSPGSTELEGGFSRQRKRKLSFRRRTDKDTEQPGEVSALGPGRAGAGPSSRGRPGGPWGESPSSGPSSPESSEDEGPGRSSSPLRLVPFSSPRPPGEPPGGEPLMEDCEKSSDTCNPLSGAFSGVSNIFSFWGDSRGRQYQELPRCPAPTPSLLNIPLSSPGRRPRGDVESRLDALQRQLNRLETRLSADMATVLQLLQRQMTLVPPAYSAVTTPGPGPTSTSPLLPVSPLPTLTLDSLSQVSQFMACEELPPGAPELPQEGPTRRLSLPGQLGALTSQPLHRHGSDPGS
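U2OS cells were transduced with wild-type KCNH2 virus (2.03 x 10^8 / mL) for 4 h at room temperature, then cultured overnight at 37 C. Thallium flux was read with FluxOr dye. Rate constants were normalized to DMSO controls.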
uPA generation: qHTS for Inhibitors of Cell Surface uPA Generation | cell surface uPA generation assay, qHTS | Potency, µM (top dose mostly 38.3 µM), most hits filed as inhibitors | actives 0.31% (n = 330,000) | AID 540303, 2011; active = well fitted inhibition curve with a large enough effect; inconclusive = small, poorly fitted or top-dose-only effect; inactive = no such curve, though single readings can be large or run the other way; tested in mouse RAW 264.7 cells; also: nearly all actives have a fitted effect of over 55% in size
MmCpn inh: Inhibitors of TCP-1 ring complex (TRiC) of Methanococcus maripaludis (MmCpn): qHTS. actives 0.031% (n = 330,000). Potency, µM (highest dose often 76.9 µM), hits mostly inhibitors. Chaperonin Mm-Cpn (Methanococcus maripaludis). purified Mm-Cpn ATPase, ADP Transcreener TR-FRET; also: nearly all actives have a fitted effect of over 80% in size
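Reaction buffer contained 30 mM Tris pH 7.4, 100 mM KCl, 5 mM MgCl2 and 1 mM DTT. Mm-CPN (25 nM final) hydrolysed 10 uM ATP over 30 min at 37°C; ADP was read by HTRF.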
ASM inhibitor: Inhibitors of Secretory Acid Sphingomyelinase (S-ASM): qHTS. AID 504937, 2011. actives 0.006% (n = 340,000). placental ASM, HMU-PC fluorogenic substrate, 60 min. Potency, µM (titrated, usually from 57.5 µM), actives largely listed as inhibitors
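Fluorescence read-out (Ex 386 nm, Em 447 nm) after stopping the reaction at pH 10. Enzyme: ASM from human placenta; substrate HMU-PC0, 9 uM final; 60 min, 37 °C. Compound preincubation 10 min, ambient temperature.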
Large screens that a line does not name were inactive. Unless noted, calls follow the shape of the dose curve; as a rule, active = well fitted curve in the direction sought with a large enough effect; inconclusive = small, poorly fitted or top-dose-only effect, or another doubt; inactive = no such curve, though single readings can be large; an effect the other way counts as inactive or inconclusive.

COc1ccccc1NC(=O)c1ccc2c(O)c(S(=O)(=O)c3ccccc3)c(=O)[nH]c2c1	none
Cn1nc(-c2ccc(Cl)cc2)c2cc(C(=O)N3CCCC3)sc21	KCNH2 3.1 inh -209, KCNH2 WT inh -143
COC(=O)c1[nH]c2ccccc2c1NC(=O)CN1CCN(C/C=C/c2ccccc2)CC1	KCNH2 3.1 inh -96, KCNH2 WT inh -94
O=C1CC2(CCN(C(=O)COc3ccc(Cl)cc3)CC2)Oc2ccccc21	KCNH2 3.1 inh -86
COc1ccc(NC(=O)NCCCN2CCN(c3cc(C)ccc3C)CC2)cc1	KCNH2 3.1 inh -92
O=C(Nc1cccc(-c2csc(Nc3ccccc3)n2)c1)c1ccccc1	KCNH2 3.1 inh -79, p53 reactivator inconclusive, uPA generation inconclusive
COc1ccc(C(=O)NC(C)c2cccnc2)cc1S(=O)(=O)N(C)Cc1ccccc1 (stereo not given)	none
COc1ccc(CCNC(=O)c2cc3cc(F)ccc3nc2C)cc1OC	none (no result: p53 reactivator, MmCpn inh)
O=C(Nc1nc(-c2ccccn2)cs1)c1ccc(F)c(S(=O)(=O)N2CCOCC2)c1	p53 reactivator inconclusive, uPA generation 4µM
Cc1ccc(S(=O)(=O)N/N=C/c2ccc(OCC(=O)N3CCOCC3)cc2)cc1	KCNH2 3.1 inh -72
Nc1cc2c(cc1Cl)-c1ccc([N+](=O)[O-])cc1C2=NO	none (no result: p53 reactivator, MmCpn inh)
COC(=O)c1c(NC(=O)c2ccccc2OC)sc(C(=O)N2CCOCC2)c1C	none
CC(C)(C)c1ccccc1NC(=O)CN1C(=O)NC2(CCCCCC2)C1=O	KCNH2 WT inh -170
COc1ccc(OC)c(/C=C/C(=O)N2CCCc3ccccc32)c1	none
COc1cc2ccccc2cc1C(=O)Nc1cc(C)ccn1	none
CSc1nc2nc(C)c(CCC(=O)OCC(=O)Nc3ccc(F)cc3)c(C)n2n1	none
OC(c1ccccc1)C(O)C(c1ccccc1)N1CCCCC1 (stereo not given)	none (no result: p53 reactivator, MmCpn inh)
COc1cc(-c2noc(C)c2/C=C/c2cccc([N+](=O)[O-])c2)cc(OC)c1OC	p53 reactivator inconclusive, uPA generation 0.11µM
CC(NC(=O)c1cc2c(=O)n(C)c3ccccc3c2n1C)c1ccc2c(c1)OCCO2 (stereo not given)	KCNH2 WT inh -125 (no result: p53 reactivator, MmCpn inh)
O=C(O)c1ccc2c(c1)C(=O)N([C@]1(C(=O)O)CC1c1ccccc1)C2=O (stereo not given in full)	none (no result: KCNH2 3.1 inh, p53 reactivator, KCNH2 WT inh, uPA generation, ASM inhibitor)
Cc1ccc(SC[C@H](Cc2ccccc2)N2CCN(CCc3ccccc3)CCC2=O)cc1	KCNH2 3.1 inh -106, KCNH2 WT inh -101
COc1cc2c(cc1OC)C(c1ccc(-c3ccc(Cl)cc3Cl)o1)=NCC2	KCNH2 3.1 inh -114.7
CCCn1c(N)c(N(CCOC)C(=O)COC(=O)c2ccccc2NCCO)c(=O)[nH]c1=O	KCNH2 3.1 inh -192
CCCCn1c2c(c(=O)n(C)c1=O)C(c1ccc(OC)cc1)N1CCCCCC1=N2 (stereo not given)	KCNH2 3.1 inh -75
O=[N+]([O-])c1ccccc1N/N=C/c1ccc2c(c1)OCO2	none
COc1ccc(/C=N\NC(=O)c2ccccc2Br)cc1COc1ccc(F)cc1	none
CC(=O)OCC(=O)C1(O)CCC2C3CCC4=CC(=O)CCC4(C)C3(Cl)C(O)CC21C (stereo not given)	none (no result: p53 reactivator, MmCpn inh)
CC(C)NC(=O)Nc1ccc2c(c1)C(=O)N([C@H](C)CO)C[C@H](C)[C@@H](CN(C)Cc1ccc3c(c1)OCO3)OCCCC[C@@H](C)O2	none (no result: p53 reactivator, uPA generation, MmCpn inh, ASM inhibitor)
COc1ccc(S(=O)(=O)N2CCCCCC2)cc1C(=O)N1CCN(c2ccc(F)cc2)CC1	none (no result: p53 reactivator, MmCpn inh)
CCOC(=O)C1(CCOc2ccccc2)CCN(C(=O)c2ccc(-n3cccn3)cc2)CC1	KCNH2 3.1 inh -87, KCNH2 WT inh inconclusive
CCC(O)CNC(=O)NC(=C(Cl)Cl)c1ccc(C)c(F)c1 (stereo not given)	p53 reactivator inconclusive, uPA generation 10µM
COc1ccc(C(=O)NC2CC2)cc1OC1CCN(Cc2ccccc2)CC1	none (no result: KCNH2 3.1 inh)
O=C(c1ccc(-c2ccc(Cl)cc2)o1)N1CCN(c2ccc([N+](=O)[O-])cc2Cl)CC1	KCNH2 3.1 inh -83
CC(C)c1ccc(NC(=O)c2cc(S(=O)(=O)NCC3COc4ccccc4O3)ccc2F)cc1 (stereo not given)	KCNH2 3.1 inh -72
COC(=O)c1cc(S(=O)(=O)NCC2CCN(Cc3ccc(C)cc3)CC2)c[nH]1	KCNH2 3.1 inh -76.1
CCn1c(SCC(=O)NC2CCCC2)nc2c(c1=O)SCC2	none (no result: p53 reactivator, uPA generation, MmCpn inh, ASM inhibitor)
Cc1cc2c(cc1C)NC(=O)C(C)CN2 (stereo not given)	none (no result: p53 reactivator, uPA generation, MmCpn inh, ASM inhibitor)
Cc1ccc(NC(=O)c2ncn(CCCN(CCCn3cnc(C(=O)Nc4ccc(C)c(C)c4)n3)Cc3ccc4[nH]ccc4c3)n2)cc1C	KCNH2 3.1 inh -77, KCNH2 WT inh -91, ASM inhibitor inconclusive (no result: p53 reactivator, MmCpn inh)
CC1(C)N=c2ccc([N+](=O)[O-])c(N)c2=[N+]1[O-]	uPA generation 10µM
O=C(CN1CCN(C/C=C/c2ccccc2)CC1)NCc1ccc(Cl)cc1	KCNH2 3.1 inh -124, KCNH2 WT inh inconclusive
CCN1C[C@@H]2[C@@H]3C(=O)N(C)C(=O)[C@@H]3[C@](Cc3ccccc3)(C(=O)OC)N2C1=NCc1ccccc1	none (no result: p53 reactivator, MmCpn inh)
COc1ccc(C2CC(=O)C=C3c4ccc(OC)cc4CCC32)cc1 (stereo not given)	none (no result: p53 reactivator, uPA generation, MmCpn inh, ASM inhibitor)
COc1ccc(C(=O)CCN2CCN(c3ccc(OC)cc3)CC2)cc1	KCNH2 3.1 inh -71
CCOc1cccc(/C=C/c2ccc3cccc(O)c3n2)c1O	p53 reactivator 10µM
COc1ccc(CCNC(=O)Cn2nc(C)c3c(C)n(-c4ccc(C)cc4)nc3c2=O)c(OC)c1	none (no result: KCNH2 3.1 inh, p53 reactivator, KCNH2 WT inh, uPA generation, ASM inhibitor)
CCOC(=O)Nc1ccc(N2CCOCC2)c(S(=O)(=O)Nc2ccc(Cl)cc2)c1	none
Cc1ccc(CNC(=O)C2CC(c3ccccc3C(F)(F)F)=NO2)cc1 (stereo not given)	KCNH2 3.1 inh -158
N#Cc1ccc(NC(=S)NC(=O)C2CC2)cc1	none (no result: p53 reactivator, uPA generation, MmCpn inh, ASM inhibitor)
O=C(CN1CCN(Cc2ccccc2)CC1)Nc1ccc([N+](=O)[O-])cc1C(=O)Nc1ccccc1F	KCNH2 3.1 inh -103.2, KCNH2 WT inh -81.6, uPA generation inconclusive
COC(=O)C[C@H]1C[C@H]2c3cc(NC(=O)CC4CC4)ccc3O[C@H]2[C@H](CO)O1	none (no result: p53 reactivator, uPA generation, MmCpn inh, ASM inhibitor)
CC(C)Sc1nc2ccccc2[nH]1	KCNH2 3.1 inh -110
O=C(Cc1ccccc1F)Nc1cccc(S(=O)(=O)N2CCCCC2)c1	none (no result: p53 reactivator, uPA generation, MmCpn inh, ASM inhibitor)
Cc1c(C(=O)Nc2nnc(C3CC3)s2)oc2c(Cl)cccc12	none
O=C(CCNc1cc(Cl)cc(Cl)c1)c1cccs1	none
Cc1nc2c3ccccc3nc(NNC(=O)CCC(=O)N3CCCC(C)C3)n2n1 (stereo not given)	none
CCOC(=O)C1(CCOc2ccccc2)CCN(CCCn2cccn2)CC1	KCNH2 3.1 inh -88
